Active and inactive are the calls of the source.
Columns and labels:
[1] = E. coli DRC41 culture turbidity changes, primary screen, E. coli filamentation inducer project, strain DRC41, OD650, 48 h (AID 1152);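 also: E. coli MC1000 strain DRC41 lacking acrAB efflux pump and sulA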; conditions: E. coli DRC41 (acrAB sulA), higher = more signal, called active from +8 up or from −8 down
[2] = small-molecule binders of probe aLefty1, primary screen, biochemical, small-molecule microarray, 635/667 nm fluorescence (AID 1153); conditions: higher = more signal;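 also: score merges spot fluorescence with signal-to-noise ratio from the scanned slide images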
[3] = PSAC antagonists in infected red cells, primary screen, cell-based, P. falciparum Indochina, OD700, 1 h (AID 1154); conditions: P. falciparum Indochina infected RBC osmotic lysis, higher = more signal, called active from +8 up or from −8 down
[4] = PSAC antagonists in infected red cells, primary screen, cell-based, P. falciparum Indochina, OD700, 2 h (AID 1155);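 also: lysis reports solute entry through the parasite surface anion channel PSAC; channel blockers reduce lysis of infected cells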; conditions: P. falciparum Indochina infected erythrocytes, osmotic lysis OD700; higher = more signal, called active from +8 up or from −8 down
[5] = osmotic lysis modulators in infected erythrocytes, primary screen, PSAC antagonist project, cell-based, P. falciparum Indochina, OD700, 3 h (AID 1156); conditions: higher = more signal, called active from +8 up or from −8 down
[6] = PSAC antagonists in infected red cells, primary screen, cell-based, P. falciparum Indochina, OD700, 18 h (AID 1157); conditions: P. falciparum Indochina infected erythrocytes, osmotic lysis OD700, 18 h; higher = more signal, called active from +8 up or from −8 down
[7] = modulators of S6 phosphorylation in cells, primary screen, cell-based, A549, cytoblot, luminescence, serum-stimulated (AID 1158); conditions: A549 phospho-S6 cytoblot, 5 h, higher = more signal;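 also: serum-stimulated A549 lung adenocarcinoma cells; signal is phosphorylated S6 detected by cytoblot immunostaining with HRP secondary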
[8] = target: NADPH oxidase 2 (Homo sapiens) (UniProt P04839); assay: NOX2-dependent H2O2 signal modulators, primary screen, NOX inhibitor project, cell-based, HEK293-NOX2, PMA-stimulated, Amplex Red fluorescence (AID 1159); conditions: 45 min, higher = more signal, called active from +8 up or from −8 down; also: test concentration not given here
Sequence of NADPH oxidase 2 (Homo sapiens) (P04839 whole entry, looked up): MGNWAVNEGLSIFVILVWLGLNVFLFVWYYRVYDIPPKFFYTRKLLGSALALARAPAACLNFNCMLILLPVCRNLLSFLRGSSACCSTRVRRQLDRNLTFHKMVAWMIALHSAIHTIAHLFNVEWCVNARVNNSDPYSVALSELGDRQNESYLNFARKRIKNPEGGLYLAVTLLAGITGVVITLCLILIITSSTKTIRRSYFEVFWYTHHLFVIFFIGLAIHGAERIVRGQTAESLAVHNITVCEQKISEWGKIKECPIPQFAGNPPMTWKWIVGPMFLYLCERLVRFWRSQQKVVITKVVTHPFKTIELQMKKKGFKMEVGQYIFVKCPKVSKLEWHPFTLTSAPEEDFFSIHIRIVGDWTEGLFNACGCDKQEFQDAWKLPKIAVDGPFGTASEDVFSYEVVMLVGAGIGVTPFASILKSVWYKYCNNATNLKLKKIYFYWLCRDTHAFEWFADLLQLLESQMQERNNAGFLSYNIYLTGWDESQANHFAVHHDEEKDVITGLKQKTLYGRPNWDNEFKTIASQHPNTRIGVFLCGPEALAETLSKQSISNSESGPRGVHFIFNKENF

[9] = target: NADPH oxidase 4 (Homo sapiens) (UniProt Q9NPH5); assay: NOX4-dependent H2O2 signal modulators, primary screen, NOX inhibitor project, cell-based, HEK293-NOX4, tetracycline-induced, Amplex Red fluorescence (AID 1160); conditions: 45 min, higher = more signal, called active from +8 up or from −8 down
Sequence of NADPH oxidase 4 (Homo sapiens) (Q9NPH5 whole entry, looked up): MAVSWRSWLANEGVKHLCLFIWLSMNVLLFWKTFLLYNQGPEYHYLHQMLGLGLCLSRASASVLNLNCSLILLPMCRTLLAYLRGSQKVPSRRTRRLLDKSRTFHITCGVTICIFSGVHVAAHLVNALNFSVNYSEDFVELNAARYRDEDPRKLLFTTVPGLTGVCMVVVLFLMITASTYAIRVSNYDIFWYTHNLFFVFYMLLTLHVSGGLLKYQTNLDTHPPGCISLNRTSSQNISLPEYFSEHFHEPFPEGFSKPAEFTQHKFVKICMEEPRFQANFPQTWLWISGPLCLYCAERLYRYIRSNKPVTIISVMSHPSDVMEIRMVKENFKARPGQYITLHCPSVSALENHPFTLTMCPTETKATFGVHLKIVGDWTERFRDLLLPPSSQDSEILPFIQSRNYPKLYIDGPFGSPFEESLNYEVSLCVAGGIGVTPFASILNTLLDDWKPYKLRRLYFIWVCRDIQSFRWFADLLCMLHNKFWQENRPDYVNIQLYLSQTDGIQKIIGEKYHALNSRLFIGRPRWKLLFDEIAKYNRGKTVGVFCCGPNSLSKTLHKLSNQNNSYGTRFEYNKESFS

[10] = target: NADPH oxidase 5 (Homo sapiens) (UniProt Q96PH1); assay: NOX5-dependent H2O2 signal modulators, primary screen, NOX inhibitor project, cell-based, HEK293-NOX5, Amplex Red fluorescence (AID 1161); conditions: HEK293-NOX5, ionomycin, 45 min, higher = more signal
Sequence of NADPH oxidase 5 (Homo sapiens) (Q96PH1 whole entry, looked up): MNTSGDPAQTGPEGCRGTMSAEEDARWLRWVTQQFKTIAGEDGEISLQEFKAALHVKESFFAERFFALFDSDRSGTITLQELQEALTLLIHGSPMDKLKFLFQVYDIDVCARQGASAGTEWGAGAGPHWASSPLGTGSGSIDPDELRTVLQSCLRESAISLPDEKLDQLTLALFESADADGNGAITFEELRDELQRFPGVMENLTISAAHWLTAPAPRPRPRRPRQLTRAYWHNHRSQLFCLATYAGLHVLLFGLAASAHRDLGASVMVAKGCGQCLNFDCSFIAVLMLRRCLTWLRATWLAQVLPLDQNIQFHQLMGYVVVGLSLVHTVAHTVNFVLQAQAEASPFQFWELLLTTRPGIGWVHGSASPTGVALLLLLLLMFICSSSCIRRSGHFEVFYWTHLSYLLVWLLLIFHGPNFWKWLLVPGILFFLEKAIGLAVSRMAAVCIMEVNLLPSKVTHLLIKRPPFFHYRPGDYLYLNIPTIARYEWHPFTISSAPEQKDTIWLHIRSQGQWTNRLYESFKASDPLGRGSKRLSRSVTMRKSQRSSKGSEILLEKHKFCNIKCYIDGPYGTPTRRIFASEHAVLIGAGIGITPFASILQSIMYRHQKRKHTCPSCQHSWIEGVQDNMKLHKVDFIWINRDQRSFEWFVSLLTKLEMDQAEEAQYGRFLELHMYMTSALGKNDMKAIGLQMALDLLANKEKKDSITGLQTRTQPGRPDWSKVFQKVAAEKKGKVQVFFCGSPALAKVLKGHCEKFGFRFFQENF

[11] = A549 cell viability effects, profiling panel, calcein-AM fluorescence, 48 h, basal (AID 1162); conditions: higher = more signal; also: test concentration not given here
[12] = adipocyte viability effects, profiling panel, cell-based, 3T3-L1 adipocytes, calcein-AM fluorescence, 48 h, basal (AID 1163); conditions: 3T3-L1 adipocytes viability, higher = more signal; also: test concentration not given here
[13] = HepG2 cell viability effects, profiling panel, calcein-AM fluorescence, 48 h, basal (AID 1164); conditions: higher = more signal; also: test concentration not given here
[14] = MM1S cell viability effects, profiling panel, calcein-AM fluorescence, 48 h, basal (AID 1165); conditions: higher = more signal;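 also: viability of MM1S multiple myeloma cells under basal unstimulated conditions; test concentration not given here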
[15] = basal RPMI8226 viability, no added stimulus, profiling panel, cell-based, calcein-AM fluorescence, 48 h, PK04 Diversity Set (AID 1166); conditions: RPMI8226 myeloma viability, higher = more signal;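 also: cells grown under basal conditions without added stimulus; test concentration not given here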
[16] = basal HepG2 mitochondrial membrane potential changes, profiling panel, cell-based, JC-1 fluorescence, 24 h, 100 nL compound (AID 1167); conditions: higher = more signal; also: test concentration not given here
[17] = basal 3T3-L1 adipocyte mitochondrial potential changes, profiling panel, cell-based, JC-1 fluorescence, 3T3-L1 adipocytes, 24 h, 100 nL compound (AID 1168); conditions: JC-1 mitochondrial fluorescence, higher = more signal, called active from +8 up or from −8 down; also: test concentration not given here
[18] = basal RPMI8226 mitochondrial membrane potential changes, profiling panel, cell-based, JC-1 fluorescence, 24 h, 100 nL compound (AID 1169); conditions: RPMI8226 myeloma, JC-1 mitochondrial potential fluorescence, higher = more signal; also: test concentration not given here
[19] = basal MM1S mitochondrial membrane potential changes, profiling panel, cell-based, JC-1 fluorescence, 24 h, 100 nL compound (AID 1170); conditions: higher = more signal; also: test concentration not given here
[20] = A549 lung cancer cell viability effects, profiling panel, resazurin fluorescence, 24 h, PK04 Diversity Set (AID 1171); conditions: higher = more signal, called active from +8 up or from −8 down; also: test concentration not given here

Row | Structure (SMILES) | z-score [1] | composite z-score [2] | z-score [3] | z-score [4] | z-score [5] | z-score [6] | z-score [7] | z-score [8] | z-score [9] | z-score [10] | z-score [11] | z-score [12] | z-score [13] | z-score [14] | z-score [15] | z-score [16] | z-score [17] | z-score [18] | z-score [19] | z-score [20]
1 | NC(=O)NCC#Cc1ccc2c(c1)[C@]1(C(=O)N2)[C@H](c2ccccc2OCCO)N2[C@H](c3ccccc3)[C@H](c3ccccc3)OC(=O)[C@H]2[C@@H]1C(=O)Nc1nc2ccccc2s1 | 0.726 (inactive) | 0.0692 | 1.19 (inactive) | 1.36 (inactive) | -5.62 (inactive) | 1.28 (inactive) | -0.0906 | 1.95 (inactive) | 1.32 (inactive) | 0.883 | 0.334 | 0.226 | -0.126 | 0.0225 | -0.048 | -2.78 | 2.99 (inactive) | -0.885 | -1.73 | 0.659 (inactive)
2 | COc1ccc(CCNC(=O)[C@@H]2c3ccccc3C(=O)N(Cc3ccccc3Cl)[C@H]2c2ccc(CO)cc2)cc1 | -0.497 (inactive) | -0.0999 | 3.59 (inactive) | 0.474 (inactive) | 0.209 (inactive) | -0.11 (inactive) | -0.144 | -3.49 (inactive) | 0.151 (inactive) | -2.46 | 1.37 | 0.789 | 0.332 | -0.897 | -0.474 | 1.64 | 0.716 (inactive) | -0.0929 | 1.42 | 1.22 (inactive)
3 | [N-]=[N+]=Nc1ccccc1[C@@H]1OC(c2ccc(OCCCO)cc2)=N[C@]1(CCS(=O)(=O)c1ccccc1)C(N)=O | 0.307 (inactive) | 0.572 | 29.1 (active) | 26.1 (active) | 1.26 (inactive) | 5.2 (inactive) | 0.0742 | -1.8 (inactive) | 2.14 (inactive) | 0.903 | -0.811 | -0.267 | -0.554 | -0.648 | 0.0806 | -2.73 | -1.91 (inactive) | -0.0842 | -0.305 | 0.404 (inactive)
4 | C=C[C@@H](COC(=O)OC(C)(C)C)N(Cc1ccc(OC)cc1)S(=O)(=O)c1ccc(Br)cc1 | -1.13 (inactive) | -0.0094 | 1.4 (inactive) | -0.0352 (inactive) | -0.856 (inactive) | -0.0871 (inactive) | -0.273 | -0.348 (inactive) | 0.525 (inactive) | -1.28 | 1.39 | 0.332 | -0.002 | -3.08 | -1.36 | -0.997 | -0.239 (inactive) | -0.525 | 0.101 | 1.74 (inactive)
5 | CCCCCN1CC=CC23O[C@@H]4C=CCCOC(=O)C4[C@H]2C(=O)N(CCCCCO)[C@@H]3C1=O (stereo not given in full) | 1.09 (inactive) | -0.0984 | 1.73 (inactive) | 1.1 (inactive) | 2.68 (inactive) | 0.575 (inactive) | 0.708 | 1.36 (inactive) | 0.228 (inactive) | 1.32 | 0.0264 | -1.3 | 0.542 | 1.8 | 1.74 | 0.301 | -0.0303 (inactive) | 0.159 | -0.849 | 0.26 (inactive)
6 | O=C1O[C@@H](c2ccccc2)[C@@H](c2ccccc2)N2[C@@H](c3ccccc3OCCO)[C@]3(C(=O)Nc4ccc(C#CC5=CCCCC5)cc43)[C@@H](C(=O)N3CCCCCCC3)[C@H]12 | -0.511 (inactive) | 2.96 | -0.0047 (inactive) | 0.0859 (inactive) | -0.339 (inactive) | 0.68 (inactive) | -0.359 | 0.624 (inactive) | 0.55 (inactive) | -0.797 | -1.66 | 0.25 | 0.297 | -3.09 | -2.79 | 1.19 | -1.85 (inactive) | -0.715 | -1.75 | -0.312 (inactive)
7 | CC(C)C(O)C1C=CC2C(=O)N(c3ccccc3)C(=O)C2N1Nc1ccc([N+](=O)[O-])cc1 (stereo not given) | -0.467 (inactive) | 0.0045 | 11 (active) | 1.48 (inactive) | 0.928 (inactive) | 0.779 (inactive) | -0.326 | -0.59 (inactive) | -1.82 (inactive) | -1.23 | -0.821 | -1.18 | 0.497 | 0.637 | -0.023 | -1.41 | -1.37 (inactive) | 0.766 | -1.07 | -0.397 (inactive)
8 | COc1cc2c(cc1O)C(C1CC1)N(Cc1sc3ccccc3c1Cl)CC2 (stereo not given) | -1.54 (inactive) | -0.0162 | 13.1 (active) | 3.41 (inactive) | -0.449 (inactive) | 1.33 (inactive) | -0.0956 | -4.57 (inactive) | -2.68 (inactive) | -3.45 | -4 | 0.0337 | -4.15 | -3.32 | -4.44 | -3.67 | -1.07 (inactive) | -0.858 | -0.539 | -0.663 (inactive)
9 | C=C(COC)C(=O)CC[C@@H](OC(C)=O)c1ccc(CO)o1 | 0.0488 (inactive) | 0.0371 | 0.116 (inactive) | -0.47 (inactive) | 0.195 (inactive) | -0.38 (inactive) | -0.142 | 0.663 (inactive) | 0.0844 (inactive) | 0.46 | -0.97 | 0.186 | 0.473 | -0.0988 | -0.355 | -0.799 | 0.195 (inactive) | -0.548 | -0.066 | 0.188 (inactive)
